The full list was thinned out, with hits kept by preference.
NS1 function inh: qHTS Assay for Inhibitors of Influenza NS1 Protein Function. Potency, µM (highest dose often 46.1 µM). hit rate 0.4% among 270,000. AID 2326, 2010; also: actives are rising curves; nearly all actives have a fitted effect of over 50% in size
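In this qHTS, NS1 from influenza A is expressed in budding yeast, where it slows growth. Cells are switched from glucose to 2% galactose medium (pH 6.0, -URA), treated with compound, and growth recovery is read at OD600.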
Tb PYK inh: qHTS of Trypanosoma Brucei Inhibitors | pyruvate kinase (Trypanosoma brucei), Q57TT1 | TbPYK enzyme, Kinase-Glo Plus ATP luminescence, 45 min | hit rate 0.12% among 410,000 | Potency, µM (titrated, usually from 76.8 µM), actives largely listed as inhibitors | AID 624173, 2012; active = well fitted curve in the direction sought with a large enough effect; inconclusive = small, poorly fitted or top-dose-only effect, or another doubt; inactive = no such curve, though single readings can be large; an effect the other way counts as inactive or inconclusive; also: nearly all actives have a fitted effect of over 50% in size
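Activity of T. brucei pyruvate kinase was followed by Kinase-Glo Plus luminescence after the enzyme reacted 45 min at room temperature with 130 uM ADP (final) and substrate. Test compounds were added before ADP at multiple concentrations.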
Shiga inhibitor: A qHTS for Small Molecule Inhibitors of Shiga Toxin; Vero cells, Shiga toxin protein synthesis inhibition reporter; inhibition, % at 38.7 µM; hit rate 9.2% among 290,000; AID 2315, 2010; in the data active = inhibition mostly above about 28%, no sharp cut-off; inactive = mostly below about 43%
LmPK inhibitor: qHTS Assay for Inhibitors of Leishmania Mexicana Pyruvate Kinase (LmPK) | Potency, µM (top dose mostly 57.5 µM), most hits filed as inhibitors | AID 1721, 2009 | hit rate 0.37% among 290,000 | Q27686 | purified LmPK, Kinase-Glo ATP luminescence, 1 h; active = well fitted curve in the direction sought with a large enough effect; inconclusive = small, poorly fitted or top-dose-only effect, or another doubt; inactive = no such curve, though single readings can be large; an effect the other way counts as inactive or inconclusive
Target sequence (Q27686 whole entry, looked up): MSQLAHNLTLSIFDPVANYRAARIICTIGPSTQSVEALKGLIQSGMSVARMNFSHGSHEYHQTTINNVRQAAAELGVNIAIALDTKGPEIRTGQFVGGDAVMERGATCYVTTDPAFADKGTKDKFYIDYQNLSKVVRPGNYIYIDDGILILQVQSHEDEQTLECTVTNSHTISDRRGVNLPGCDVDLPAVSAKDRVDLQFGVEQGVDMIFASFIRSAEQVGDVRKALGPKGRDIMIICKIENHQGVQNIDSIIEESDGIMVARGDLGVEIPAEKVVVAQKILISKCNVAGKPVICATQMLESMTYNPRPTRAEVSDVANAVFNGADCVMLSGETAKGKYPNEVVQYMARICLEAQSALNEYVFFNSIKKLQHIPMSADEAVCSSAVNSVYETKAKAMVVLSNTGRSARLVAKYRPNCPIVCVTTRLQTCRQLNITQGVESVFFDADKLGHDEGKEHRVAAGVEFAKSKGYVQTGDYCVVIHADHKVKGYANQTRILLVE
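In 50 mM imidazole pH 7.2 with 7 mM MgCl2, LmPK (0.1 nM) turned over PEP (0.5 mM) and ADP (0.1 mM) for 1 h at room temperature. Luciferase read-out of ATP.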
CHX counter: Cycloheximide Counterscreen for Small Molecule Inhibitors of Shiga Toxin; cell reporter, cycloheximide protein synthesis inhibition counterscreen; max response, %; hit rate 12% among 300,000; in the data active = max response mostly above about 13%, no sharp cut-off; inactive = mostly below about 14%; also: read at 38.3 µM for the half of the compounds with a filed dose
SARS PLP yeast: qHTS of Yeast-based Assay for SARS-CoV PLP; hit rate 0.19% among 330,000; Potency, µM (doses to about 32.9 µM), actives largely listed as activators; S. cerevisiae expressing SARS-CoV PLpro, growth rescue; also: nearly all actives have a fitted effect of over 55% in size
Hits are given with their value; . = inactive; ? = inconclusive; / = not tested or not shown; + = active, no number; [ ] = another dose, or the depositor's remark. Unless noted, calls follow the shape of the full dose curve.

SMILES	NS1 function inh	Tb PYK inh	Shiga inhibitor	LmPK inhibitor	CHX counter	SARS PLP yeast
COCCCn1c(SCC(=O)Nc2ccc3c(c2)OCCO3)nnc1-c1ccoc1C	.	.	76.2	.	26.9	.
Cc1ccc(NC(=O)CN(C)C(=O)c2cc(-c3cccs3)nn2-c2ccccc2)cc1	/	.	/	/	/	.
Clc1ccc(-c2nnc(-c3ccccc3)o2)c(Cl)c1	.	.	.	.	51.4	.
Cc1ccc(C2CC(=O)Oc3cc(C)c(Cl)c(C)c32)cc1 (stereo unspecified)	/	/	.	/	.	/
COc1ccc(C(=O)c2cc3c(cc2[N+](=O)[O-])OCCO3)cc1	.	.	.	.	.	.
CSc1nnc(-c2ccccc2Cl)o1	.	.	88	.	29	.
COc1cc(OC)cc(C(=O)Nc2cccc(-c3cn4ccsc4n3)c2)c1	/	.	/	/	/	/
O=C(CCn1c(=O)c2ccccc2n(Cc2cccc(Cl)c2)c1=O)NCCc1ccccc1	/	.	/	/	/	/
S=C(NCCc1ccccc1)N1CCN(C2CCCCC2)CC1	/	.	.	.	.	.
Clc1ccc(N=NN2CCOCC2)cc1	.	.	70.6	.	42.3	.
CCn1c(/C=C/c2c(C)[nH]c3ccccc23)nc2ccccc2c1=O	.	.	.	.	.	.
Cc1cccc(-c2cc(C(=O)N/N=C/c3cccnc3)c3ccccc3n2)c1	/	.	/	/	/	/
O=c1c2c3c(sc2nc2sc(CN4CCOCC4)cn12)CCCC3	.	.	+	.	17.9	.
CCOC(=O)C1CCN(C(=O)COC(=O)C23CC4CC(CC(C4)C2)C3)CC1	/	.	/	/	/	.
O=C(NCc1ccc(F)cc1)c1cc2n(n1)CCCN(Cc1ccc(F)cc1)C2=O	/	.	/	/	/	/
N#Cc1cc(-c2ccccc2)cnc1Sc1ccccc1	.	.	55	.	27	.
CCc1ccc2oc(-c3ccc(NC(C)=O)cc3)nc2c1	.	.	145	.	61	.
CCCCN(C=O)c1c(CC)nc2ccc(C(=O)NCCOc3ccc(OC)cc3)cn12	/	.	/	/	/	/
CC1=C(c2ccc(C)c(C)c2)S(=O)(=O)N(Cc2ccc(C(=O)Nc3cc(F)ccc3F)cc2)C1=O	/	.	/	/	/	/
Cc1ccc(C)c(OCCn2c(-c3ccc(Cl)cc3)nc3ccccc3c2=O)c1C	/	.	/	/	/	/
O=C(NCc1nc2ccccc2[nH]1)C1CCCCC1	.	.	.	.	.	.
COc1ccc(C2c3c(oc4ccc(Cl)cc4c3=O)C(=O)N2CCN2CCOCC2)cc1 (stereo unspecified)	.	.	.	.	13.0	.
c1ccc(CN=C2NN=C(c3ccccc3)CS2)cc1	/	.	.	.	55	.
O=C1/C(=C/c2ccncc2)SC(=S)N1Nc1ccccc1	.	.	.	.	.	.
CC(C)C[C@H](NC(=O)CNC(=O)c1cc(Cl)ccc1Cl)B(O)O	/	.	/	/	/	/
SMILES	NS1 function inh	Tb PYK inh	Shiga inhibitor	LmPK inhibitor	CHX counter	SARS PLP yeast
CN(Cc1nc(CCc2ccccc2)no1)Cc1cccs1	.	.	.	.	15.7	.
Cc1cc(C)nc(N/N=C/c2ccccc2OCc2ccc(Br)cc2)n1	.	.	79	.	29	.
Cc1ccccc1Nc1nc(N)nc(CN(C)Cc2ccccc2Cl)n1	.	.	.	.	31.0	.
COc1ccc(-c2c(C)nn(-c3ccccc3)c2N)cc1	.	.	.	.	23	.
COc1ccccc1N=c1scc(-c2ccc(S(=O)(=O)N3CCCC3)cc2)n1C	/	.	/	/	/	/
Cc1cc(NC(=O)c2cccnc2)ccc1Br	.	.	44	.	31	.
Cc1cccc(CN2C(=O)c3ccccc3S(=O)(=O)c3ccc(C(=O)N4CCCC4)cc32)c1	/	.	/	/	/	/
Cc1nn(-c2ccccc2)c2sc(C(=O)N(CC(=O)NC(C)(C)C)Cc3ccco3)cc12	.	.	.	.	19	.
O=C(Nc1scc(-c2ccc(F)cc2)c1C(=O)O)c1ccco1	.	.	91.9	?	56.3	.
Cc1sc(N)c(C(=O)c2ccccc2)c1C	.	?	.	.	.	.
Cn1cnc(S(=O)(=O)N2CCCCC2c2cc(C(=O)NCc3ccc(Cl)c(Cl)c3)no2)c1 (stereo unspecified)	/	.	/	/	/	/
COC(=O)c1ccc(NC(=O)COC(=O)c2nc3nccc(C)n3n2)cc1	/	.	.	.[11.5 µM]	.	.
Cc1ccc(Cn2cc(C=O)c(-c3ccc(F)cc3)n2)cc1	.	.	31	.	23	.
O=C(NC(=S)NCc1nc2ccccc2[nH]1)c1ccc(F)cc1	/	.	.	.	28.1	.
Cc1ccccc1NCC(=O)N/N=C\c1ccc2c(c1)OCO2	.	.	.	.	.	.
COc1cccc(OCCNC(=O)c2ccc(C)cc2)c1	.	.	40	.	27	.
CCc1ccc(NC(=O)COc2ccc(/C=C(/C#N)c3nc4ccccc4[nH]3)cc2OC)cc1	?	.	+	.	22	.
COc1ccc(OC)c(/C=C/C(=O)N2CCCc3ccccc32)c1	/	.	.	.	.	.
CCCSc1nnc(NC(=O)c2sc3nc(-c4cccs4)ccc3c2N)s1	.	.	.	.	28.1	.
COc1ccc(C(=O)/C(=C/N(C)C)S(=O)(=O)c2ccccc2)cc1	.	.	61	.	27	.
Cc1ccc(-n2nc(C)c3c2OC(N)=C(C#N)C3c2ccncc2)cc1 (stereo unspecified)	.	.	.	.	.	.
Cn1c(N)c(C(=O)COC(=O)/C=C/c2ccccc2)c(=O)n(C)c1=O	/	.	/	/	/	.
CC(=O)c1cccc(OCc2cc(C(=O)N(C)CCc3cnn(C)c3)no2)c1	.	.	.	.	.	.
C[C@@H](NC(=O)[C@@H]1Cc2ccccc2CN1)C(=O)NC1CCCCC1	.	.	.	.	.	.
CCOC(=O)CNc1c(-c2ccc(OC)cc2)nc2ccc(Cl)cn12	.	.	36	.	20	.
CCOC(=O)N1CCc2[nH]c3ccc(C)cc3c2C1	.	.	.	.	.	.
CN(C1CCCCC1)S(=O)(=O)c1ccc2c(c1)c(=O)c(C(=O)NCCc1ccc(Cl)cc1)cn2C	/	.	/	/	/	/
